The list is not random: actives were taken first. Their share in the collection is about 6.8%.
OTUD3 inh: human OTUD3 deubiquitinase inhibition; purified OTUD3, Ub-rhodamine fluorescence, 2 h; inhibition, % at 25 µM; 47,000 tested, 0.7% active
USP10 inh: blocks human USP10 ubiquitin-rhodamine cleavage. Q14694. purified USP10, Ub-rhodamine fluorescence, 60 min. inhibition, % at 20 µM. 47,000 tested, 1.1% active
USP8 inh: human USP8 deubiquitinase inhibition | inhibition, % at 20 µM | purified USP8, Ub-rhodamine cleavage fluorescence, 30 min | P40818 | 47,000 tested, 4.2% active
Target sequence (P40818 whole entry, looked up): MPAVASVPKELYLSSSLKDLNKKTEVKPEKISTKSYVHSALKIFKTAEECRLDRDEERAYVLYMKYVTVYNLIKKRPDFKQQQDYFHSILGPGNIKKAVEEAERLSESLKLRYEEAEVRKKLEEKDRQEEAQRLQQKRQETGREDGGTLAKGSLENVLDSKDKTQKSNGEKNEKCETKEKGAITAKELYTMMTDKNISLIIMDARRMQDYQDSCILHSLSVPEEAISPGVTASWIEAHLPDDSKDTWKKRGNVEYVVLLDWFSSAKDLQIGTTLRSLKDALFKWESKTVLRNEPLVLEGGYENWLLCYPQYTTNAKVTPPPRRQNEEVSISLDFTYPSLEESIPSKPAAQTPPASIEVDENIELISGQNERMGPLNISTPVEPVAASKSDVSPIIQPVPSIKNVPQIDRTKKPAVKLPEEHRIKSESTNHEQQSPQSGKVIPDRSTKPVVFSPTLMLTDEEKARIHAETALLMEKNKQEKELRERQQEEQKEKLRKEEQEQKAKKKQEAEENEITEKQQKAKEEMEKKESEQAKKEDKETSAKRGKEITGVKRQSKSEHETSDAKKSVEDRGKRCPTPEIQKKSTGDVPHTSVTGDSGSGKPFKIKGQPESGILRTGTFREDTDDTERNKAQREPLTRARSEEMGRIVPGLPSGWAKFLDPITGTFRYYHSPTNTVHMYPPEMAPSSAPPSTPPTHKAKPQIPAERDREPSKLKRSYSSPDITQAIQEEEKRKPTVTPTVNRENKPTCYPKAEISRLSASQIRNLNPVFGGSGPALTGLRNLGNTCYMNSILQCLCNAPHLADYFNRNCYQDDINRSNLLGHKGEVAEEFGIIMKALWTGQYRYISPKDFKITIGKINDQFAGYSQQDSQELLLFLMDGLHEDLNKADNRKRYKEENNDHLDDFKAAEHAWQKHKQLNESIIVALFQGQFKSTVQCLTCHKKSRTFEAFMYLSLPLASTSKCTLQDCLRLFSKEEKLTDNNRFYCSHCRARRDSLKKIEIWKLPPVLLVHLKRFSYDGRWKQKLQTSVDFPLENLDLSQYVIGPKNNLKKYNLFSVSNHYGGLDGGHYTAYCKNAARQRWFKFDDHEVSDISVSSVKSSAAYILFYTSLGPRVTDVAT
UCHL1 block: inhibitors of human UCHL1 deubiquitinase | purified UCHL1, Ub-rhodamine cleavage fluorescence | 47,000 tested, 0.2% active | inhibition, % at 20 µM
USP28 block: human USP28 deubiquitinase inhibition; inhibition, % at 25 µM; 47,000 tested, 3% active; Q96RU2; purified USP28, Ub-rhodamine cleavage fluorescence, 30 min
USP7 block: human USP7 deubiquitinase inhibition. purified USP7, Ub-rhodamine cleavage fluorescence. inhibition, % at 20 µM. 47,000 tested, 0.3% active
An asterisk follows results filed as active. Cut-off read from the data, not from the text of the source: active = inhibition above about 30%; inactive = the rest.

What do the screens show for `CC1OC2CC(O)C1(O)C1=C2C(O)=C(C(N)=O)C(=N)C1=O` (centres undefined)?
OTUD3 inh: 51.0*; USP10 inh: 35.8*; USP8 inh: 38.7*; UCHL1 block: 52.0*; USP28 block: 59.8*; USP7 block: -33.6

How did Cc1ccc2nc(-c3ccc(NC(=O)COC(=O)CCC(=O)Nc4sc5c(c4C(N)=O)CCC5)cc3)sc2c1 do in these assays?
OTUD3 inh: -46.6; USP10 inh: -8.6; USP8 inh: 47.1*; UCHL1 block: -3.6; USP28 block: -109.3; USP7 block: 8.4

What do the screens show for `O=C(Nc1ccc2[nH]c(=O)[nH]c2c1)c1cc2c(=O)n3ccccc3nc2s1`?
OTUD3 inh: -47.0; USP10 inh: -12.5; USP8 inh: -57.5; UCHL1 block: 1.7; USP28 block: -22.1; USP7 block: 1.3

How did Cc1cccc(C)c1NC(=O)c1ccn(COc2ccccc2)n1 do in these assays?
OTUD3 inh: 0.0; USP10 inh: -0.8; USP8 inh: 2.8; UCHL1 block: 0.1; USP28 block: 36.0*; USP7 block: -1.2

Results for CCNC(=O)c1cccc(NC(=O)c2cc(Cl)c3c(c2)OCO3)c1 ?
OTUD3 inh: -0.4; USP10 inh: 0.7; USP8 inh: 0.2; UCHL1 block: 1.2; USP28 block: 31.3*; USP7 block: 0.0

How did CC(C)CN1CC(=O)N2C(CCc3ccccc3)c3[nH]c4ccccc4c3C[C@@H]2C1=O (some centres undefined) do in these assays?
OTUD3 inh: 1.3; USP10 inh: -4.2; USP8 inh: 12.4; UCHL1 block: 3.5; USP28 block: 6.7; USP7 block: 8.3

Results for Cn1c(CCc2ccc(NC(=O)Nc3ccc4c(c3)OCO4)cc2)nc2ccccc21 ?
OTUD3 inh: -0.3; USP10 inh: 0.6; USP8 inh: 5.3; UCHL1 block: -4.0; USP28 block: -6.8; USP7 block: 3.7

How did CCOc1ccc2c(c1)c(=O)c(C(=O)c1ccc(C)cc1)cn2CC(=O)Nc1ccc(C)c(C)c1 do in these assays?
OTUD3 inh: -0.3; USP10 inh: 65.5*; USP8 inh: 91.8*; UCHL1 block: 15.9; USP7 block: 59.3*

Results for COc1cc(O)cc2c1C(=O)OC(C)CCCCCCC2 (centres undefined) ?
OTUD3 inh: 5.7; USP10 inh: 38.0*; USP8 inh: 9.4; UCHL1 block: 0.7; USP28 block: 23.8; USP7 block: 23.9

How did COc1cc(NS(=O)(=O)c2ccc(NC(=O)COc3ccc(C)cc3Br)cc2)nc(OC)n1 do in these assays?
OTUD3 inh: -0.8; USP10 inh: 38.0*; USP8 inh: 3.0; UCHL1 block: 0.0; USP28 block: -5.4; USP7 block: -41.8

What do the screens show for `Cc1ccccc1N1CCN(S(=O)(=O)c2cc3n(c2)CCCNC3=O)CC1`?
OTUD3 inh: -7.4; USP10 inh: -1.8; USP8 inh: -190.1; UCHL1 block: -1.9; USP28 block: -8.0; USP7 block: -8.3

How did O=C(CSc1nnc2n(-c3ccccc3)c(=O)c3ccccc3n12)c1ccc(F)cc1 do in these assays?
OTUD3 inh: 4.2; USP10 inh: 26.3; USP8 inh: 36.4*; UCHL1 block: 1.6; USP28 block: -4.0; USP7 block: 8.5

How did Cc1noc(-c2ccc(=O)n(Cc3cccc(C(F)(F)F)c3)c2)n1 do in these assays?
OTUD3 inh: -5.8; USP10 inh: -2.2; USP8 inh: -5.9; UCHL1 block: -1.4; USP28 block: 4.1; USP7 block: -2.6

What do the screens show for `Cc1ccc(C(=O)Nc2nnc3n2CCCS3)cc1`?
OTUD3 inh: -6.2; USP10 inh: -0.2; USP8 inh: 4.2; UCHL1 block: -3.6; USP28 block: 32.0*; USP7 block: 1.5

How did Cc1nc2ccc(NC(=O)/C=C/c3cn(-c4ccccc4)nc3-c3cccnc3)cc2s1 do in these assays?
OTUD3 inh: -5.1; USP10 inh: 0.0; USP8 inh: 38.2*; UCHL1 block: -1.7; USP28 block: 4.8; USP7 block: 12.5

How did Cc1ccc(CNC(=O)c2ccc3nn(CC(=O)Nc4ccccc4F)c(=O)n3c2)cc1 do in these assays?
OTUD3 inh: -10.1; USP10 inh: 23.4; USP8 inh: 67.3*; UCHL1 block: 0.0; USP28 block: -14.5; USP7 block: 10.4

What do the screens show for `O=C(NCc1ccc(Cl)cc1)[C@@H]1Cc2nc[nH]c2CN1Cc1ccc(Cl)cc1`?
OTUD3 inh: -7.1; USP10 inh: -4.8; USP8 inh: 50.3*; UCHL1 block: -1.3; USP28 block: -6.1; USP7 block: -72.9

What do the screens show for `CCN1C(=O)[C@H]2CN(C(C)=O)C[C@H]2C12CCN(C(=O)NCCc1ccc(F)cc1)CC2`?
OTUD3 inh: 0.2; USP10 inh: 0.1; USP8 inh: -1.9; UCHL1 block: -2.8; USP28 block: -1.1; USP7 block: -1.6

How did O=C(COc1ccc(-n2cnnn2)cc1)NC1CCCc2ccccc21 (centres undefined) do in these assays?
OTUD3 inh: -0.5; USP10 inh: -0.4; USP8 inh: -0.2; UCHL1 block: -0.1; USP28 block: 2.0; USP7 block: -4.0

What do the screens show for `N#Cc1ccc(NC(=O)c2ccc(S(=O)(=O)N3CCCCC3)cc2)cc1`?
OTUD3 inh: 5.8; USP10 inh: 13.5; USP8 inh: 19.5; UCHL1 block: 5.2; USP28 block: 25.9; USP7 block: -10.8

Results for COc1ccccc1NS(=O)(=O)c1cc(-c2nc(C)cs2)n(C)c1C ?
OTUD3 inh: 13.5; USP10 inh: 0.6; USP8 inh: 8.4; UCHL1 block: 4.4; USP28 block: 8.3; USP7 block: 6.2

How did Cc1cccc(NC(=O)Cn2cc(C(=O)N3CCOCC3)c(=O)c3ccc(C)nc32)c1 do in these assays?
OTUD3 inh: -2.4; USP10 inh: -8.8; USP8 inh: 34.5*; UCHL1 block: -8.8; USP28 block: -17.0; USP7 block: -7.6

Results for COc1cccc(C(=O)NCc2[nH]nc3ccccc23)c1 ?
OTUD3 inh: -7.7; USP10 inh: 2.3; USP8 inh: 84.1*; UCHL1 block: 1.9; USP28 block: 28.1; USP7 block: 1.3

What do the screens show for `CN1CCCN(c2ccc(S(=O)(=O)N3CCC(Cc4ccccc4)CC3)cn2)CC1`?
OTUD3 inh: 11.1; USP10 inh: -7.1; USP8 inh: 12.9; UCHL1 block: 2.3; USP28 block: 18.1; USP7 block: -0.1

How did O=C1NCCN(C(=O)CCn2ccccc2=O)CC1Cc1ccc(-c2ccccc2)cc1 (centres undefined) do in these assays?
OTUD3 inh: -2.8; USP10 inh: 0.5; USP8 inh: 42.4*; UCHL1 block: 1.4; USP28 block: 6.1; USP7 block: -11.1

Results for CN1CCN(c2nc(N3CCN(C)CC3)c3cnn(C)c3n2)CC1 ?
OTUD3 inh: 1.9; USP10 inh: -0.6; USP8 inh: -96.5; UCHL1 block: -0.3; USP28 block: -4.3; USP7 block: 2.5
